The values below come from ChEMBL document CHEMBL3988442, “University of Dundee, Small-Polar-MMV Screening Library” (2021).

In all, about 48,000 compounds went through this assay and about 13,000 (27%) showed an effect of 50% or more. Some of the results follow.

This assay relates to Wolbachia pipientis. The assay can be described thus: Anti-Wolbachia Cell-Based Screen. The following applies: 5 µM. Format: functional. Further details: scale not given: in the data most compounds retested in dose-response had high values.
Take `Cc1cc(C(=O)NC2CCCCNC2=O)c(=O)[nH]c1C` (configuration not stated): the “Percent Effect” value is reported as -5.405%. Next, `Cc1cc(CN2CCN(C(=O)C(C)C)[C@@H]3CS(=O)(=O)C[C@@H]32)ccc1F`: -3.716%.

Consider `CC(C)(C)c1csc(C2CCCCN2C(=O)CCn2cncn2)n1` (configuration not stated), for which the “Percent Effect” value is listed as -13.47%. Next, `CCN(C)c1ncnc2c1CCN(C(=O)NCc1cccnc1)CC2.O=C(O)C(F)(F)F`: 18.48%; `CN(Cc1cnccn1)c1cncc(Br)c1`: 109.1%. Next, `O=C(c1ccsc1)N1CCC(Nc2cccnn2)CC1`: 95.56%. As to `O=C(NCc1ccccn1)[C@H]1COC[C@H]2CN(c3ncccn3)C[C@H]21.O=C(O)C(F)(F)F.O=C(O)C(F)(F)F`, the “Percent Effect” value is given as 6.701%.

With `Cc1nc(CCNC(=O)NCC(O)c2cccc(Cl)c2)cs1` (configuration not stated), the “Percent Effect” value is recorded as 5.885%.

Take `COC(C)(C)CC(C)NCc1nncn1C1CCCCC1` (configuration not stated): the “Percent Effect” value is on record as -17.97%.

For the compound `CCN1C(=O)C2(CCCCC2)NC1c1cc(C#N)n(C)c1C` (configuration not stated), the “Percent Effect” value is on record as 8.458%. Regarding `Cc1ncoc1C(=O)N1CCc2[nH]nc(-c3ccc4c(c3)OCO4)c2C1`, the “Percent Effect” value was determined as -5.297%. Next, `CC(=O)c1ccc(-c2cnn(CC(=O)Nc3cc(C)nn3C)c2)nc1`: 2.251%. Next, `Cc1nc(C)n(CC(C)C(=O)N2CCC(N3CCC(O)CC3)CC2)n1` (configuration not stated): -19.51%; `CC(=O)N1CCCC1c1nnn2cc(-c3ccncc3)ccc12.O=C(O)C(F)(F)F` (configuration not stated): 7.793%; `CN(C)c1cc(C2CCCN2C(=O)c2noc3c2CCCC3)ccn1` (configuration not stated): 74.42%. With `CC(C)N(C)S(=O)(=O)N(C)Cc1cnn(Cc2ccccc2)c1`, the “Percent Effect” value stood at -14.36%. Next, `O=C(C1CC1)N1CCc2nc(C3CCN(C(=O)C4CC4)C3)nc(O)c2C1` (configuration not stated): 98.35%. Next, `CS(=O)(=O)N1CCC(C(=O)N2CCN(Cc3cccc(Cl)c3)CC2)CC1`: -5.012%; `Cc1noc(CCCC(=O)N2CSCC2C(=O)NCC2CC2)n1` (configuration not stated): 8.382%. Next, `CO[C@H]1CN(C(=O)c2cc3ccccc3[nH]2)CC[C@H]1N`: 117%; `CN(C)c1ccc(C(=O)NCC2(O)CCOCC2)cc1`: -16.02%; `COCCOCC(=O)Nc1ccc(C)cc1Cl`: 120.1%.

With `CCCN1CCCC2(CCN(S(=O)(=O)c3cccnc3)C2)C1=O` (configuration not stated), the “Percent Effect” value was 3.088%. Regarding `CCN(CC)CC(=O)N(C)C(c1cccc(F)c1)c1ccccn1` (configuration not stated), the “Percent Effect” value is on record as 97.45%. For `O=C(NCC1CCOCC1)[C@@H]1C[C@@H]2CCN(Cc3ccco3)C[C@H]2O1.O=C(O)C(F)(F)F`, the “Percent Effect” value is listed as -3.417%. Next, `O=C(NC1CC2(CCN(CCO)CC2)c2ccccc21)c1ccsc1.O=C(O)C(F)(F)F` (configuration not stated): -2.437%; `CCC(Nc1nc(CCN)nc2ccccc12)c1cccs1` (configuration not stated): 21.59%; `O=C(NCCn1ccnc1)c1cc(F)cc(Br)c1`: 6.627%. Next, `Cc1ccc(CN2C[C@H](N3CCOCC3)[C@@H]3OCCC[C@@H]32)o1.O=C(O)C(F)(F)F.O=C(O)C(F)(F)F`: -1.951%.

With `O=C(c1cnc(-c2ccco2)s1)N1CCCC1Cn1cccn1` (configuration not stated), the “Percent Effect” value is reported as -5.367%. Next, `CCc1ncc(C(=O)N(C)CC2Cc3ccccc3O2)cn1` (configuration not stated): -1.94%; `CC(C)c1nc(C2CCCN2CCS(C)(=O)=O)no1` (configuration not stated): 108.9%. Next, `Cn1nc(CNC(=O)c2ccc(OC(F)(F)F)cc2)c2c1CCOC2`: 101.2%. Next, `Cc1cc(-c2ccc(C(=O)O)cc2)nc(C2CCCN(C(C)C)C2)n1` (configuration not stated): 2.794%; `CCN1CC(C(=O)N2CCc3cc(C(N)=O)n(C)c3C2)CC1=O` (configuration not stated): 10.03%. For `CNC(=O)CC1c2cccnc2C(=O)N1Cc1ccccc1` (configuration not stated), the “Percent Effect” value worked out at 136.6%. On to `CC(=O)N1CCC(NC(=O)NCCCc2cn[nH]c2C)CC1`, for which the “Percent Effect” value is listed as -4.714%. Take `CCN1CCC2(CCN(c3ncccn3)CC2)C1=O.O=C(O)C(F)(F)F`: the “Percent Effect” value worked out at 93.98%. Next, `CC(C)N(C)CC(=O)N(C)C(c1cccc(F)c1)c1ccccn1` (configuration not stated): 102.7%. Next, `CN1CCN(C(CNC(=O)CCn2cccn2)c2cccs2)CC1` (configuration not stated): 11.34%. Next, `CN(Cc1cn2c(n1)CN(C(=O)c1cccnc1)CC2)Cc1ccco1`: -4.152%; `CCOc1cc2c(cc1CCC(=O)O)CCC2`: -9.267%; `COc1ccc(F)cc1NC(=O)NCC1(C)COC1`: 5.652%. Turning to `N#Cc1cccc(N2CCCC3(CN(C(=O)[C@H]4CCCO4)CCO3)C2)c1` (some centres not stated), the “Percent Effect” value was found to be -7.794%.

Turning to `CC(C)c1nnc(NC(=O)Cc2csc(-c3nnc[nH]3)n2)s1`, the “Percent Effect” value was 3.837%. Next, `CC(C)(O)CCc1ccc(C(=O)N2CCN(CCS(C)(=O)=O)CC2)cc1`: -13.16%; `CN(C)S(=O)(=O)NCc1cccnc1Oc1ccccc1F`: -2.54%; `COC1CCN(S(=O)(=O)N2CCCC2c2ccco2)CC1` (configuration not stated): -19.32%. Next, `COCCn1c2c(ccc1=O)CCN(C(=O)Cc1ccsc1)CC2`: 97.29%; `COc1ccc(CNCC(C)Oc2ccccn2)cc1Br.Cl` (configuration not stated): 9.774%. Next, `CN(C)C(=O)CCCNc1ncc2c(n1)CCN2c1ccccc1`: -14.16%; `CCn1cc(CN2CCCN(C(=O)c3ccco3)CC2)cn1`: 139.7%.
